The text below walks through data of PubChem BioAssay.

The source made the active and inactive calls.

In assay [1] the test system is PRMT1 (protein arginine N-methyltransferase 1). The assay is described as follows: PRMT1 binders on small-molecule microarrays, primary screen, biochemical, small-molecule microarray, 635 nm fluorescence (AID 1088).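 Further: binding of Prmt1 protein to compounds spotted on small-molecule microarray slides.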 The conditions noted are these: small-molecule microarray binding, higher = more signal.
A short description of assay [2]: yeast growth modulation, basal conditions, primary screen, YJM789 clinical isolate, OD600, 24 h (AID 1089).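 Further: growth of clinical yeast isolate S. cerevisiae YJM 789 seeded 1000 cells per well; test concentration not given here.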 The conditions noted are these: S. cerevisiae YJM789 growth, higher = more signal, called active from +8 up or from −8 down.
A short description of assay [3]: fission yeast growth modulation, primary screen, strain 972, OD600, 24 h, no modulator (AID 1090).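 Further: basal condition with compound alone and no growth modifier present; test concentration not given here.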 The conditions noted are these: S. pombe 972 growth, higher = more signal, called active from +8 up or from −8 down.
The nature of assay [4]: S. cerevisiae growth modulation with rapamycin, primary screen, strain BY4716, OD600, 96 h (AID 1091). Further: test concentration not given here. The note with it: higher = more signal, called active from +8 up or from −8 down.
Assay [5] deals with Torsin-1A-interacting protein 2 (Homo sapiens) (UniProt Q8NFQ8). The assay is described as follows: LULL1 binders on small-molecule microarray, primary screen, cell lysate, human LULL1 lysate, 635/667 nm fluorescence (AID 1092).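 Further: probe is lysate of COS7 cells overexpressing human LULL1; score merges per-feature 667 nm fluorescence with signal-to-noise.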 The conditions noted are these: hLULL1 lysate binding, 635 nm fluorescence, higher = more signal.
Assay [6] is described as follows: E. coli growth modulation, two-sided OD650, primary screen, E. coli filamentation project, strain DRC41, 24 h (AID 1093).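 Further: MC1000 strain lacking acrAB efflux and sulA so SOS filamentation is blocked; test concentration not given here.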 The conditions noted are these: OD650, 24 h, higher = more signal, called active from +8 up or from −8 down.
Assay [7] is described as follows: small-molecule microarray binders of probe aLefty2, primary screen, biochemical, biotinylated probe, 635/667 nm fluorescence (AID 1094).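 Further: score merges spot fluorescence near 667 nm with spot signal-to-noise ratio.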 The note with it: higher = more signal.
In assay [8] the test system is Noggin (protein binding on small-molecule microarray). The assay is described as follows: Noggin binders on small-molecule microarray, primary screen, biochemical, 635/667 nm fluorescence (AID 1095).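 Further: score merges 667 nm feature fluorescence with signal to noise over triplicate slides.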 The note with it: 635 nm fluorescence, higher = more signal.
Assay [9] addresses Neurogenic locus notch homolog protein 3 (Homo sapiens) (UniProt Q9UM47). The assay is described as follows: NOTCH3 binders on small-molecule microarray, primary screen, biochemical, 635/667 nm fluorescence (AID 1096). The conditions noted are these: NOTCH3 binding, 635 nm fluorescence, higher = more signal.
The nature of assay [10]: small-molecule microarray binders of probe aEGFR, primary screen, biochemical, biotinylated probe, 635/667 nm fluorescence (AID 1097).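 Further: probe is a biotinylated anti-EGFR antibody binding compounds printed on slides; score combines fluorescence near 667 nm and signal to noise of each spot.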 The note with it: higher = more signal.
Assay [11] has as its system Plasmodium falciparum Sir2 (PF13_0152, Sir2A). The assay is described as follows: pfSir2 binders on small-molecule microarrays, primary screen, biochemical, small-molecule microarray, 635 nm fluorescence (AID 1098).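 Further: score merges spot fluorescence intensity with its signal-to-noise ratio.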 The note with it: small-molecule microarray binding, fluorescence 635 nm; higher = more signal.
Assay [12] can be described thus: small-molecule microarray binders of probe aDKK1, primary screen, biochemical, biotinylated probe, 635/667 nm fluorescence (AID 1099).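 Further: score merges 667nm spot fluorescence with signal to noise across triplicate slides; reference of the scale not given here.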 The conditions noted are these: higher = more signal.
Assay [13] is described as follows: small-molecule microarray binders of probe aCHRDL2, primary screen, biochemical, biotinylated probe, 635/667 nm fluorescence (AID 1100). The note with it: higher = more signal.
Assay [14] can be described thus: splicing luciferase reporter signal modulators, primary screen, spliceosome inhibition project, cell-based, HEK293, splice +/- reporter (AID 1101).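 Further: HEK293 cells carrying a splicing-competent luciferase reporter gene; test concentration not given here.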 The note with it: luminescence, 24 h, higher = more signal, called active from +8 up or from −8 down.
Assay [15] addresses Fibroblast growth factor 10 (Homo sapiens) (UniProt O15520). The assay is described as follows: FGF10 binders on small-molecule microarrays, primary screen, biochemical, small-molecule microarray, 635 nm fluorescence (AID 1102). The conditions noted are these: FGF10 binding, fluorescence 635 nm, higher = more signal.
Assay [16] relates to glycogen synthase kinase-3 (GSK3A per assay name; protocol says GSK3B). The assay is described as follows: GSK3 binders on small-molecule microarrays, primary screen, biochemical, small-molecule microarray, 635 nm fluorescence, GSK3A (AID 1103). Further: the record names both GSK3A and GSK3B. The note with it: small-molecule microarray binding, fluorescence 635 nm; higher = more signal.
Assay [17] deals with Epidermal growth factor receptor (Homo sapiens) (UniProt P00533). The assay is described as follows: EGFR binders on small-molecule microarrays, primary screen, biochemical, small-molecule microarray, 635 nm fluorescence (AID 1104).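 Further: score merges 667 nm emission intensity with spot signal to noise over triplicate slides.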 The note with it: EGFR binding, higher = more signal.
The target of assay [18] is Follistatin-related protein 3 (Homo sapiens) (UniProt O95633). The assay is described as follows: FSTL3 binders on small-molecule microarrays, primary screen, biochemical, small-molecule microarray, 635 nm fluorescence (AID 1105).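 Further: score merges emission near 667 nm and signal to noise per printed spot across three slides.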 The conditions noted are these: FSTL3 binding, higher = more signal.
Assay [19] addresses Dickkopf-related protein 1 (Homo sapiens) (UniProt O94907). The assay is described as follows: DKK1 binders on small-molecule microarrays, primary screen, biochemical, small-molecule microarray, 635 nm fluorescence scan (AID 1106).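 Further: score merges emission near 667 nm with signal to noise over three replicate slides.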 The conditions noted are these: DKK1 binding, higher = more signal.
The test system of assay [20] is Inhibin beta A chain (activin A). The assay is described as follows: INHBA (activin A) binders on microarrays, primary screen, biochemical, small-molecule microarray, 635 nm fluorescence scan (AID 1107).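 Further: mouse activin A protein probed at 4.33 µg/mL on printed slides; score merges bound-protein fluorescence near 667 nm with spot signal-to-noise.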 The conditions noted are these: small-molecule microarray binding, higher = more signal.

Fibroblast growth factor 10 (Homo sapiens), sequence (O15520 whole entry, looked up): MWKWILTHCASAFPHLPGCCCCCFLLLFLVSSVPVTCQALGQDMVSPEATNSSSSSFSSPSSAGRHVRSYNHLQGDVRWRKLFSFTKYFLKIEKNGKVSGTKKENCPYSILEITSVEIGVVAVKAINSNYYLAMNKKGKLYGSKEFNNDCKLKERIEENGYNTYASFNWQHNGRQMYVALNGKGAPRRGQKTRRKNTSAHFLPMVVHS
Dickkopf-related protein 1 (Homo sapiens), sequence (O94907 whole entry, looked up): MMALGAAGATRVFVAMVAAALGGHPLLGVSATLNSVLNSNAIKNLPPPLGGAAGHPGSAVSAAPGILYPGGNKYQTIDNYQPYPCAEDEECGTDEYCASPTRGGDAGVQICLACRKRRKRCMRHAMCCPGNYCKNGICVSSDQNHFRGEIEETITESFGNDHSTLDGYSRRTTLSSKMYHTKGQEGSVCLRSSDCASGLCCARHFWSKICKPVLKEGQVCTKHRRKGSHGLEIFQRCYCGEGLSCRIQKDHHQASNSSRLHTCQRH
Neurogenic locus notch homolog protein 3 (Homo sapiens), sequence (Q9UM47 whole entry, looked up): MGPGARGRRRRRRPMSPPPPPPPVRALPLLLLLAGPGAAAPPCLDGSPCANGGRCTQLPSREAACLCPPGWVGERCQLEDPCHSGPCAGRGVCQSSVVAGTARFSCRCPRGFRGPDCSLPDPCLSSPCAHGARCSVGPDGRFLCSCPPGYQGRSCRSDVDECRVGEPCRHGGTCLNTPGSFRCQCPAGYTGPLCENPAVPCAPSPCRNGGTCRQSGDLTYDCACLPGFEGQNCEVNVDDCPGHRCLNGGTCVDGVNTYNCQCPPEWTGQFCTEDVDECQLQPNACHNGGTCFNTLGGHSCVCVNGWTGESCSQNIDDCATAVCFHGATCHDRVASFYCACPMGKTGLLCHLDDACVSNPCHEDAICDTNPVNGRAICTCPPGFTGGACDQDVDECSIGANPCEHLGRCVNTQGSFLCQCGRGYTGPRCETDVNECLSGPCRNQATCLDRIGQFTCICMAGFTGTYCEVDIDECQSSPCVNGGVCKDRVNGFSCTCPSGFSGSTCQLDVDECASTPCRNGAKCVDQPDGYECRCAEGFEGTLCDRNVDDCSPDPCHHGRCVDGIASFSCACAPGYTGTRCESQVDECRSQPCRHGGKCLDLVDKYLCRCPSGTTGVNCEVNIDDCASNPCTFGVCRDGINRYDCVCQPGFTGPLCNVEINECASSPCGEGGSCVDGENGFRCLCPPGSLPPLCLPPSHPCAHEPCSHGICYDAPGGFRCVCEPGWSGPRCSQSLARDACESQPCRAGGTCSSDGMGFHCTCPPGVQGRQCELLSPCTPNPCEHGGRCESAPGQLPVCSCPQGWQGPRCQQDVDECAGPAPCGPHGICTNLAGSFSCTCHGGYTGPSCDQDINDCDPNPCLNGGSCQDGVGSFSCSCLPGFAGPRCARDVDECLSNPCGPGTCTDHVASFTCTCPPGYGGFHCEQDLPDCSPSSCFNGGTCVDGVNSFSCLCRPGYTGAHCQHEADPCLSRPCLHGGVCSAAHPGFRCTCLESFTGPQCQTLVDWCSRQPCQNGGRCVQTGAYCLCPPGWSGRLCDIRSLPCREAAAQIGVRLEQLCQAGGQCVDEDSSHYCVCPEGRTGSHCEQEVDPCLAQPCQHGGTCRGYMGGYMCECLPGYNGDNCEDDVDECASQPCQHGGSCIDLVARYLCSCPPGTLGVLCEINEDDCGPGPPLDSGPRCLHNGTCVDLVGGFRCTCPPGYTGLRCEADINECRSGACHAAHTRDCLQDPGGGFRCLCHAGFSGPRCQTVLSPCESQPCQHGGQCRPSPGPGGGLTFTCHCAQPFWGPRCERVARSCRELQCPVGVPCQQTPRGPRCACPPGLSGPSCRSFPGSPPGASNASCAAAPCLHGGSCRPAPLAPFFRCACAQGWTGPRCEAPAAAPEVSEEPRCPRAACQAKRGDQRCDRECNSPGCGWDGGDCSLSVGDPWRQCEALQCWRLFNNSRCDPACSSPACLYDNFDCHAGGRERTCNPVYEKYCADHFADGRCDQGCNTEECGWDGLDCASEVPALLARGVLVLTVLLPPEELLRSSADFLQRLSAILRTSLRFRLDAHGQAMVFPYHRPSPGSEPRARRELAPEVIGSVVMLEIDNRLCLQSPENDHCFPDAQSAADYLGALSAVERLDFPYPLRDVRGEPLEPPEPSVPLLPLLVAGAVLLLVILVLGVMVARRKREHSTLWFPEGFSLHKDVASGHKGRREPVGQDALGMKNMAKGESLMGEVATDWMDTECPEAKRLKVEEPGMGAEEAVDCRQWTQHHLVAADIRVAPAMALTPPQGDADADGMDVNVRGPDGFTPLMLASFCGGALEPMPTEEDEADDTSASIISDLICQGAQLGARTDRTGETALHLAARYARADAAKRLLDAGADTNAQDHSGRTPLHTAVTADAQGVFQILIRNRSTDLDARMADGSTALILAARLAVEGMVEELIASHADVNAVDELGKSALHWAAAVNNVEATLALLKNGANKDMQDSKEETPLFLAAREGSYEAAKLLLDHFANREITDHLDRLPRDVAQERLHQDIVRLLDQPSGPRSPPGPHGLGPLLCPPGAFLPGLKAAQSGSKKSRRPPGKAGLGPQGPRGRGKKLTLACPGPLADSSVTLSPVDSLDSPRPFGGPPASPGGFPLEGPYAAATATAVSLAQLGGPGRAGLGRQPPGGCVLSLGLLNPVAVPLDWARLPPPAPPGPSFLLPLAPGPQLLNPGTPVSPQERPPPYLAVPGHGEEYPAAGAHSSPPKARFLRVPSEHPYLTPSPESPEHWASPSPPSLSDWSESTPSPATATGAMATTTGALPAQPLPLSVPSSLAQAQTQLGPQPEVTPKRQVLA
Epidermal growth factor receptor (Homo sapiens), sequence (P00533 whole entry, looked up): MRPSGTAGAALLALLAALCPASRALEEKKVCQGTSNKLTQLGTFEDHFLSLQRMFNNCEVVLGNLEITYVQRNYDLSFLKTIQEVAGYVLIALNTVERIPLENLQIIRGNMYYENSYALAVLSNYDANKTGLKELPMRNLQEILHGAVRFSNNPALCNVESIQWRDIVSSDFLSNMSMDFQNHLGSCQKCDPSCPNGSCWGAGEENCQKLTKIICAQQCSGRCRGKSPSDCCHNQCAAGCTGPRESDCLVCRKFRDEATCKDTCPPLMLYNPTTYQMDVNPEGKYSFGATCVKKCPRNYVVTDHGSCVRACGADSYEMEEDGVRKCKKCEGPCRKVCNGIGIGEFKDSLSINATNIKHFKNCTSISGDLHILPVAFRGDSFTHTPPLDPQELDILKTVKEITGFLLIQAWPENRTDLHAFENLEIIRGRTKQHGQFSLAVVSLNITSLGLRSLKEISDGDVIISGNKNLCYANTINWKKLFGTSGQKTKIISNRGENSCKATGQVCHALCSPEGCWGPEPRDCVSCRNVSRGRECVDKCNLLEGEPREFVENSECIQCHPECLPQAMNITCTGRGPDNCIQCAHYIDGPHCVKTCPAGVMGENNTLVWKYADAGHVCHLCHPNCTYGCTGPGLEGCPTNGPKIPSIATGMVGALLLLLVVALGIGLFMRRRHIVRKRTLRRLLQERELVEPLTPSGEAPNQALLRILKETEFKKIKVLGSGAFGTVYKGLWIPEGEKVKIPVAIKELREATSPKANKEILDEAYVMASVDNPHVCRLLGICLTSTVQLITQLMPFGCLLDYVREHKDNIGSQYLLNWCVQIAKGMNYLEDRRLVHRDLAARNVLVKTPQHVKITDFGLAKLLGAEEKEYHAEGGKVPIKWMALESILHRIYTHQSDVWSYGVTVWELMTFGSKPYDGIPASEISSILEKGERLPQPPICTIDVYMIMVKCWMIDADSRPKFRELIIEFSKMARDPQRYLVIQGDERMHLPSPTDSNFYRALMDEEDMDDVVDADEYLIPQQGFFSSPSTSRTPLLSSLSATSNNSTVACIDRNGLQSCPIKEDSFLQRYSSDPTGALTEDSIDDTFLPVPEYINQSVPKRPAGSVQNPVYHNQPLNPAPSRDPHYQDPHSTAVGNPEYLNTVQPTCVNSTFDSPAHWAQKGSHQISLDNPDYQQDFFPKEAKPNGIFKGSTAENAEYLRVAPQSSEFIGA
Follistatin-related protein 3 (Homo sapiens), sequence (O95633 whole entry, looked up): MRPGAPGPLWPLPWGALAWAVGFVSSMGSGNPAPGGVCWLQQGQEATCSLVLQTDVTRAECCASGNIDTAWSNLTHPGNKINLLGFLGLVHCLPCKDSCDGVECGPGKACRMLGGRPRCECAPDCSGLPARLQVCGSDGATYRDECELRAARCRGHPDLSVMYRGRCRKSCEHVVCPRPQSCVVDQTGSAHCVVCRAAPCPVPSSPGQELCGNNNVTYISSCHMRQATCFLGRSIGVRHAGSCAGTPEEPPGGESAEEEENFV
Torsin-1A-interacting protein 2 (Homo sapiens), sequence (Q8NFQ8 whole entry, looked up): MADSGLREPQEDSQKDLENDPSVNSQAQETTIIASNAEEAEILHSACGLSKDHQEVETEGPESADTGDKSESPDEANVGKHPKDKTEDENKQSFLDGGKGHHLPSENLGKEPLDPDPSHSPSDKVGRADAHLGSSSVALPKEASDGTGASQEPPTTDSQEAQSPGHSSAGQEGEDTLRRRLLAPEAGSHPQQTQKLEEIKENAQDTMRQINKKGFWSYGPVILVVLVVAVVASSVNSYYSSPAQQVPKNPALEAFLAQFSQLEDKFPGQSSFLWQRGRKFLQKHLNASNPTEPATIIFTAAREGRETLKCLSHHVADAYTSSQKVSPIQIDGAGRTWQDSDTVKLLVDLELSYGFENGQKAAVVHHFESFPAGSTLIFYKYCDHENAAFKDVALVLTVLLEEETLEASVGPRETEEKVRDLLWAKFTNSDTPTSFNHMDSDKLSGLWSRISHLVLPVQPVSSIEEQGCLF

Consider `COc1ccc([Si](C)(C)[C@@H]2[C@@H](CCO)O[C@]3(C(=O)N(Cc4ccc(N5CCCCC5=O)cc4)c4ccccc43)[C@H]2C)cc1`, for which the composite z-score in [1] is 1.53; in assay [5], 2.09; in assay [7] it was -0.181; in assay [8], 0.731; in [9], 1.11; in assay [10], -0.0828. Besides, the composite z-score was 1.15 in [11]; -0.128 in assay [12]; -0.756 in assay [13]; 1.21 in assay [15]; 0.83 in assay [16]; 0.336 in assay [17]. Also, the composite z-score was 0.87 in assay [18], 0.562 in [19] and 0.669 in [20]. In addition, the z-score in assay [2] was -0.102 (inactive); in assay [3], 0.0767 (inactive); in [4], 3.05 (inactive); in [6], 1.2 (inactive); in assay [14], -1.73 (inactive).

As for `O=C1O[C@H](c2ccccc2)[C@H](c2ccccc2)N2[C@H]1[C@@H](C(=O)NC[C@H](O)c1ccccc1)[C@]1(C(=O)Nc3ccc(C#CCCO)cc31)[C@H]2c1ccc(OCCO)cc1`, the composite z-score in assay [1] was 1.55; in [5] it was 2.08; in [7], -0.122; in assay [8], 0.558; in assay [9], 0.818; in assay [10], -0.133. In addition, the composite z-score in [11] turned out to be 1.58; in assay [12] it was 0.222; in [13] it was 0.0751; in assay [15], 0.575; in [16], 0.739; in [17] it was 0.037. Also, the composite z-score in assay [18] was determined as 0.701; in assay [19] it was 0.264; in assay [20], 0.503. The z-score in [2] was 2.73 (inactive); in [3] it was 1.62 (inactive); in assay [4], 4.7 (inactive); in [6], 0.301 (inactive); in assay [14] it was 0.613 (inactive).

Consider `COCCCNC(=O)[C@@]1(Cc2ccccc2N=[N+]=[N-])COC(c2ccc(OCCCO)cc2)=N1`, for which the composite z-score in assay [1] was determined as 1.43; in assay [5], 3.13; in assay [7] it was 0.219; in assay [8] it was 0.0137; in assay [9], 0.0417; in assay [10], 0.507. The composite z-score is 0.955 in assay [11]; 0.516 in [12]; 1.17 in [13]; 0.475 in [15]; -0.331 in assay [16]; -0.027 in [17]. The composite z-score in assay [18] is -0.121; in [19] it was -0.599; in [20], 1.61. Besides, the z-score in [2] is -0.0885 (inactive); in assay [3], -1.52 (inactive); in assay [4], 0.0734 (inactive); in assay [6], 1.39 (inactive); in [14], 0.989 (inactive).

In the case of `CC=CC(O)C1C=CC2C(=O)N(c3ccccc3)C(=O)C2N1Nc1ccccc1F` (stereo not given), the composite z-score in assay [1] was 0.841; in assay [5] it was 3.08; in assay [7], 0.535; in assay [8], -0.592; in assay [9], -0.411; in assay [10], 0.312. Moreover, the composite z-score is 0.32 in [11]; 1.24 in assay [12]; 0.76 in [13]; 0.169 in [15]; -0.352 in [16]; 0.114 in assay [17]. Further, the values for the composite z-score in assay [18], in assay [19] and in assay [20] were -0.0808, 0.0324 and 1.21, respectively. Besides, the z-score in assay [2] is -0.0071 (inactive); in assay [3], 1.4 (inactive); in assay [4], 0.741 (inactive); in assay [6], -0.463 (inactive); in [14], 0.095 (inactive).

As for `COCCOC(=O)N1C(=O)[C@@]2(c3cc(C#CC4=CCCCC4)ccc31)[C@H](c1ccc(OCCO)cc1)N1[C@H](c3ccccc3)[C@H](c3ccccc3)OC(=O)[C@H]1[C@@H]2C(=O)N1CCN(c2ncccn2)CC1`, the composite z-score was determined as 1.46 in assay [1]; 1.73 in assay [5]; 0.0444 in assay [7]; 0.788 in assay [8]; 1.1 in assay [9]; 0.0289 in [10]. Besides, the composite z-score stood at 0.28 in [11]; 0.0367 in assay [12]; 0.262 in [13]; 1.34 in assay [15]; 1.3 in assay [16]; 0.494 in assay [17]. The composite z-score in [18] worked out at 0.866; in assay [19], 0.605; in assay [20] it was 0.783. Besides, the z-score is 0.372 (inactive) in [2]; 1.23 (inactive) in assay [3]; 3.64 (inactive) in assay [4]; 1.37 (inactive) in assay [6]; 0.515 (inactive) in assay [14].
